RXFP1 antag = qHTS Assay for Antagonists of the Relaxin Receptor RXFP1; Relaxin receptor 1 (Homo sapiens), Q9HBX9; HEK293-RXFP1, relaxin-stimulated cAMP HTRF, 30 min; active compounds read low; activity change, negative = inhibition, % at 57.5 µM; 0.59% of 350,000 active;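 active = activity change of -60% or lower, but not beyond a set lower limit; inconclusive = change between -60% and -40%, or beyond the set limit; inactive = change above -40%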
Target sequence (Q9HBX9 whole entry, looked up): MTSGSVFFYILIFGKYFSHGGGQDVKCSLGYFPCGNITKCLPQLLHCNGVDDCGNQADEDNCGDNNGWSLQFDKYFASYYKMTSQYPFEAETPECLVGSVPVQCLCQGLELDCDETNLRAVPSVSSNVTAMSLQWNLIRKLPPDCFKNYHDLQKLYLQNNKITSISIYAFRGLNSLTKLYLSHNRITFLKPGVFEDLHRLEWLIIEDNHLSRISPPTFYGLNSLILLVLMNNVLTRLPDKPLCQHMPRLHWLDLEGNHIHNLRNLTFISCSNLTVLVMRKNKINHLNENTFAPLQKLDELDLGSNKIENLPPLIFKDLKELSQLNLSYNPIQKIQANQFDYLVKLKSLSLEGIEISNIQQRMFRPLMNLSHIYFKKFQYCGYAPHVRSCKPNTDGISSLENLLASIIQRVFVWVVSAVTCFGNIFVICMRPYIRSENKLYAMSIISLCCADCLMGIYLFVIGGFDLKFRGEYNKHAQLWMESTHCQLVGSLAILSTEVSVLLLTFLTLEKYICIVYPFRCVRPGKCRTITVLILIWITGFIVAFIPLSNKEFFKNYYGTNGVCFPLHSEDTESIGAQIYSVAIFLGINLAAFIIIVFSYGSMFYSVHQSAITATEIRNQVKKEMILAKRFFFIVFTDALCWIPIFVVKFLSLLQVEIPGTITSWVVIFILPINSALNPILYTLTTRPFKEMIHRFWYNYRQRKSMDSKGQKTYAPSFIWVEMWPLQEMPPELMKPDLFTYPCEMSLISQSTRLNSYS
RXFP1 ag = qHTS Assay for Agonists of the Relaxin Receptor RXFP1 | Relaxin receptor 1 (Homo sapiens), Q9HBX9 | HEK293T-RXFP1 cAMP TR-FRET, 30 min; response scale: percent of porcine relaxin response, buffer zero | Potency, µM (top dose mostly 57.5 µM), usual class: activators | 0.3% of 370,000 active | AID 2676, 2010; note: nearly all actives have a fitted effect of over 60% in size
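cAMP rise read by TR-FRET after 30 min, 37C compound exposure (up to 58 uM) in RXFP1-transfected HEK293 cells with Ro 20174 present. EC50 from Hill-equation fits, with 29 nM porcine relaxin as 100% and buffer as basal.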
gsp ag = qHTS for Agonist of gsp, the Etiologic Mutation Responsible for Fibrous Dysplasia/McCune-Albright Syndrome: qHTS; gsp mutant cells, cAMP HTRF, 30 min; Potency, µM (series often up to 76.9 µM), most hits filed as activators; 0.13% of 340,000 active; AID 624287, 2012; active = well fitted activation curve with a large enough effect; inconclusive = small, poorly fitted or top-dose-only effect, or another doubt; inactive = no such curve, though single readings can be large or run the other way; cell line not stated here;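 note: phosphodiesterase inhibitor Ro 20-1724 added with compounds to block cAMP breakdown; nearly all actives have a fitted effect of over 60% in size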
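Cells stably selected in G418 were plated at 2000/well, grown 16-24 hr, then given compounds in DMSO with the PDE inhibitor […] (300 uM solution added) for 30 min at 37C; cAMP was read by HTRF.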
Tb PFK inh-1 = qHTS Assay to Find Inhibitors of T. brucei phosphofructokinase. T. brucei PFK, ADP-Glo luminescence. 0.17% of 330,000 active. ATP-dependent 6-phosphofructokinase (Trypanosoma brucei brucei), O15648. Potency, µM (highest dose often 57.5 µM), most hits filed as inhibitors. AID 485367, 2010; note: nearly all actives have a fitted effect of over 60% in size
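ADP-Glo luminescence quantified ADP after 45 min at room temperature, with 1.25 nM T. brucei PFK, 0.1 mM ATP and 0.5 mM fructose-6-phosphate in pH 8.0 TEA buffer. qHTS titrations up to 57 µM; curves classified by quality.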
p53 reactivation = qHTS assay for re-activators of p53 using a Luc reporter; H1299 p53-A138V BP100-luciferase reporter, luminescence, 24 h; Potency, µM (top dose mostly 92.2 µM), actives largely listed as activators; 0.063% of 320,000 active; note: nearly all actives have a fitted effect of over 45% in size
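H1299 (p53-null), stable ts p53-A138V + BP100-Luc; 1000 cells/well, Opti-MEM/10% FBS; cpd 4 pt, 1:5; 24 h, 37 deg C, 5% CO2; detection reagent 10 min RT; luminescence.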
gsp antagonist = qHTS for Antagonists of gsp, the Etiologic Mutation Responsible for Fibrous Dysplasia/McCune-Albright Syndrome: qHTS; gsp-mutant cells, cAMP HTRF, 30 min; Potency, µM (series often up to 76.9 µM), usual class: inhibitors; 0.4% of 340,000 active; AID 624288, 2012; calls by dose curve; cell line not stated here;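 note: intracellular cAMP measured with PDE inhibitor Ro 20-1724 present during compound exposure; nearly all actives have a fitted effect of over 65% in size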
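G418-selected cells were plated in DMEM/10% FBS for 16-24 h at 37C, then treated with compounds plus the PDE inhibitor […] (300 uM solution added) for 30 min at 37C. Intracellular cAMP was measured by HTRF after 30 min lysis at room temperature.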
Tb PFK KinaseGlo = Tb PFK orthogonal confirmatory assay using ATP depletion (Kinase-Glo Plus) as an alternative measure of Tb PFK activity: Hit Validation; Potency, µM (series often up to 57.5 µM); shares compounds with Tb PFK inh-1; 47% of 1,100 active; Tb PFK enzyme, ATP depletion, Kinase-Glo Plus luminescence; calls by dose curve; note: nearly all actives have a fitted effect of over 60% in size
Tb PFK inh-2 = Inhibitors of T. brucei phosphofructokinase: Hit Validation; shares compounds with Tb PFK inh-1; purified T. brucei PFK, ADP-Glo luminescence, 45 min; Potency, µM (doses to about 57.5 µM), usual class: inhibitors; 41% of 1,100 active; note: nearly all actives have a fitted effect of over 60% in size
A number is an active result; i = inactive; ? = inconclusive; nt = no result shown; [ ] = dose if it differs, or a comment. Sampled rows, rich in hits. Any-hit rate of the full collection: about 1.1%. Unless noted, calls come from the whole dose curve; as a rule, active = well fitted curve in the direction sought with a large enough effect; inconclusive = small, poorly fitted or top-dose-only effect, or another doubt; inactive = no such curve, though single readings can be large; an effect the other way counts as inactive or inconclusive.

SMILES	RXFP1 antag	RXFP1 ag	gsp ag	Tb PFK inh-1	p53 reactivation	gsp antagonist	Tb PFK KinaseGlo	Tb PFK inh-2
O=C1C2C3C=CC(CO)(O3)C2C(=O)N1c1ccccc1-c1ccccc1 (stereo not given)	i	i	i	21.3µM	i	i	23.9µM	?
NCCCCCc1nnc(SCc2ccc(Cl)c(Cl)c2)o1	i	i	i	24µM	i	i	13µM	30µM
CCOc1ccc(N2C(=O)/C(=C/c3ccco3)C(=O)NC2=S)cc1	i	i	i	i	?	i	nt	nt
CCNc1nc(NCC)n2c(SCC(=O)Nc3ccc(CC)cc3)nnc2n1	i	i	i[15.4 µM]	21µM	i	i	17µM	17µM
COCCn1c(SCCN2CCOCC2)nc2c1c(=O)[nH]c(=O)n2C	i	i	i	?	i	i	21.3µM	33.8µM
FC(F)(F)C1=NC(C(F)(F)F)=NP(N2CCOCC2)(N2CCOCC2)=N1	i	i	i	i	i	i	nt	nt
CC1=NN(c2ccccc2)C(=O)C1/C=C1\C(=O)NC(=O)N(c2cc(C)cc(C)c2)C1=O (stereo not given)	i	i	i	i	i	i	nt	nt
C/C(=N\NC(=O)Cc1ccc(Cl)c(Cl)c1)c1cccnc1	i	i	i	19µM	i	i	12µM	?
NS(=O)(=O)c1ccc(NC(=S)NCc2cccc(Cl)c2)cc1	i	i	i	?	i	i	1.5µM	2.4µM
CN1CCc2cc(O)c(O)cc2C(c2ccccc2)C1 (stereo not given)	nt	i	nt	?	i	i	?	?
CCCCn1c(O)c(C(CC)=NCCN2CCOCC2)c(=O)[nH]c1=O	i	i	i	i	i	i	nt	nt
Oc1cc2c(cc1O)[C@@H](c1ccccc1)CNCC2	nt	i	nt	12µM	i	i	1.9µM	4.8µM
CC(C)(C)NS(=O)(=O)c1ccc(OCC(=O)N2CCN(Cc3ccccc3)CC2)cc1	i	i	i[15.4 µM]	i	i	i	nt	nt
CCc1ccc(N2C(=O)NC(=O)/C(=C\C=C\c3ccco3)C2=O)cc1	i	i	i	?	i	i	?	?
Cc1cc2c(cc1[N+](=O)[O-])NC(CNC(C)C)CC2 (stereo not given)	i	i	i[15.4 µM]	12µM	i	i	27µM	17µM
Cc1c(NS(=O)(=O)c2ccccc2)ccc([N+](=O)[O-])c1Cl	i	nt	i	nt	nt	?	nt	nt
CCCNC(=O)N1[C@H]2CC[C@@H]1C(C(=O)OC)=C(c1ccc(-c3ccccc3)c(F)c1)C2	nt	i	nt	i	i	?	nt	nt
Cc1ccccc1C(=O)N1CC1C (stereo not given)	i	nt	i	nt	nt	i	nt	nt
COc1ccc2c(C)c(CC(=O)N3C[C@H]4C[C@@H](C3)c3cccc(=O)n3C4)c(=O)oc2c1	nt	i	nt	i	nt	i	nt	nt
O=[N+]([O-])c1cc2c(cc1Br)CCN2	i	i	i	3.4µM	i	i	4.3µM	6µM
O=[N+]([O-])c1[nH]cnc1Br	i	nt	i	nt	nt	i	nt	nt
O=C(COC(=O)Cc1cccc(C(F)(F)F)c1)NCc1ccco1	i	i	?	8.5µM	i	i	3.8µM	11µM
CC(=O)Nc1cc([As](=O)(O)O)ccc1O	i	i	nt	?	i	i	?	?
CN(C(=O)Oc1ccc([N+](=O)[O-])cc1)c1ccccc1	i	i	i[15.4 µM]	i	i	i	nt	nt
COC1=CC(=O)[C@]2(C=C1OC)OC[C@@H]1Oc3c(ccc4c3C=CC(C)(C)O4)C(=O)[C@@H]12	nt	nt	nt	i	i	?	nt	nt
SMILES	RXFP1 antag	RXFP1 ag	gsp ag	Tb PFK inh-1	p53 reactivation	gsp antagonist	Tb PFK KinaseGlo	Tb PFK inh-2
O=c1ccsn1Cc1ccccc1	nt	i	i	11µM	i	i	i	11µM
Clc1ccc(CSc2nnc([C@@H]3CCCN3)o2)cc1Cl	i	i	i	30µM	i	i	12µM	27µM
O=S1(=O)CCOC(CO)CN1Cc1ccc(Cl)c(Cl)c1 (stereo not given)	nt	nt	nt	?	i	i	?	?
S=C1CN=C(c2ccccc2Cl)c2cc(Cl)ccc2N1	i	i	i[15.4 µM]	i	i	?	nt	nt
O=C(COc1ccc2ccc(=O)oc2c1)N1CCC(C(=O)O)(c2ccccc2)CC1	i	i	?	i	i	i	nt	nt
Cc1cc(C)cc(N2C(=O)NC(=O)/C(=C\C=C\c3ccco3)C2=O)c1	i	i	i	?	i	i	11µM	21µM
COc1cc(OC)cc(C(=O)OCC(=O)NCc2ccco2)c1	i	i	i	15µM	i	i	?	?
O=C(O)Cn1cc(/C=C2\C(=O)NC(=O)N(Cc3ccco3)C2=O)c2ccccc21	i	i	i	?	i	i	nt	nt
Cc1ccc(-c2cc(-c3ccc(C)cc3)[n+](-c3ccccc3)c(-c3ccc(C)cc3)c2)cc1	nt	i	nt	i	i	i	nt	nt
O=C(Cc1ccc(Cl)c(Cl)c1)Nc1cccnc1	i	i	i[15.4 µM]	15.1µM	i	i	3.79µM	12µM
C=CCSc1nc2sc3c(c2c(=O)n1CC)CCc1ccccc1-3	i	i	i	13µM	?	i	6.7µM	11µM
O=C(O)C1OC(Oc2cc3oc(-c4ccccc4)cc(=O)c3c(O)c2O)C(O)C(O)C1O (stereo not given)	nt	i	i	6.75µM	i	i	?	9.53µM
CCN(CC)C(=O)c1ccc2c(c1)C1C=CCC1C(C(=O)O)N2 (stereo not given)	i	i	?	?	i	i	nt	nt
COc1cc(C(=O)NN=Cc2ccc(N(CCCl)CCCl)cc2)cc(OC)c1OC	i	nt	?	nt	nt	i	nt	nt
